Laboratory results: ChEMBL document CHEMBL4513216, “Probing the Open Global Health Chemical Diversity Library for Multistage-Active Starting Points for Next-Generation Antimalarials” (ACS Infect Dis, 2020)
Among all 69,000 compounds or so, about 8,600 (12%) showed an effect of 50% or more. This is one part of a sample in which strong results are shown more often than they occur.

Each molecule was assayed on Plasmodium berghei (assay: Screen against P. berghei liver stage (PbLuc), transformed with Luciferase, at 10uM). Details: tested at 10 uM.
Assay type: functional, HepG2

| SMILES | INHIBITION [%] |
| --- | --- |
| COc1ccc(-c2noc(-c3ccc(N4CCC[C@H]4CO)nc3)n2)cc1 | 84.8 |
| CCCc1nnc(N2CCN(c3cccc(C)c3C)CC2)o1 | 30.1 |
| Cc1c(C)n(Cc2ccccn2)c2nc3c(c(N)c12)CCCCC3 | 55.3 |
| CCOC(=O)N[C@H]1C[C@@H](C(=O)NCCc2cccc(Cl)c2)N(C)C1 | 55 |
| CCC(=O)N1CCN(C(=O)NCCOc2ccc3c(c2)CCC3)CC1 | 30.2 |
| COc1ccc(C(=O)C2CCCN(Cc3cnn(C)c3C)C2)c(OC)c1 (centres undefined) | 14.3 |
| COCCNc1cc(C(=O)N2CCOCC2)nc(C)n1 | 8.24 |
| Cc1n[nH]c(C)c1CCC(=O)N[C@@H]1CCC[C@@H](Oc2ccccc2)[C@@H]1O | -18.8 |
| CSCC(=O)N1CCCN(Cc2cscn2)CC1 | 7.77 |
| O=C(NCc1cc[nH]n1)NCC(O)c1ccc(F)c(F)c1 (centres undefined) | -48.4 |
| Cc1ccc(N2CCCN(C(=O)CCC3CCCO3)CC2)nn1 (centres undefined) | -14.6 |
| CS(=O)(=O)NC[C@H]1OC[C@H]2CN(CCc3ccccc3)CC[C@H]21 | 2.7 |
| Cc1occc1C(=O)N1C[C@@H]2OCCN(CCN3CCCC3)[C@@H]2C1 | 66 |
| CCn1nc(CC(C)C)cc1C(=O)NCc1c(C)cc(C)nc1OC | 47.3 |
| Cc1cc(C)c2nc(CN3CC[C@@H](O)C3)cc(O)c2c1 | 20.1 |
| COc1ccccc1CNc1cnn(CC(F)F)c1 | 14.5 |
| CN1CCCN(Cn2nc(-c3ccccc3F)ccc2=O)CC1 | 18.2 |
| CC(c1cccnc1)N(C)Cc1cc(O)c2cc(F)ccc2n1 (centres undefined) | 66.8 |
| CNC(=O)N1C[C@@H]2C[C@H](C(=O)Nc3cccnc3)[C@H](C1)O2 | 54.4 |
| O=C(c1ccccn1)N1CC(S(=O)(=O)c2ccc(Cl)cc2)C1 | -54.7 |
| N#Cc1ccc(Cl)cc1NCC1CC1 | 47.7 |
| Cc1ccc(C(=O)N2CC(C(N)=O)O[C@H](C)C2)c(F)c1 (some centres undefined) | -110 |

| SMILES | INHIBITION [%] |
| --- | --- |
| CN(C)CCN1Cc2ncn(C)c2C(COCC(=O)N(C)C)C1 (centres undefined) | 50 |
| CN(Cc1cccnc1)CC1CC12CCCC2 (centres undefined) | 60.9 |
| O=C(C(CNCc1cccs1)c1ccccc1)N1CCOCC1 (centres undefined) | 5.85 |
| Cc1ccc(-n2cccn2)cc1S(=O)(=O)N1C[C@H](C2CC2)[C@@H](N)C1 | 59.5 |
| CCC1=N[C@@]2(CC[C@@H]3CN(Cc4ccc(Cl)cc4)C[C@@H]32)C(=O)N1 | 35.3 |
| CN(C)C(=O)C1CCCN1c1ccnc2ccsc12 (centres undefined) | 1.75 |
| CCOC(=O)c1sc(NC(=O)CN2C(=O)CCC2=O)c(C#N)c1C | 32.2 |
| CN(C)S(=O)(=O)CCCN1CCc2c(ncn2C2CC2)C1 | 33.7 |
| O=C(CN1CCOCC1CC(=O)c1ccco1)NCc1ccccn1 (centres undefined) | 54.3 |
| CCN(CC)CCn1cc(NC2CCN(C(C)(C)C)CC2)cn1 | -13.1 |
| c1cncc(-c2noc(C3CN(Cc4cccs4)C3)n2)c1 | 22.2 |
| O=C(CCCOc1ccccc1)N1CCCC(n2cncn2)C1 (centres undefined) | 14.133 |
| Cc1ccc(CN(C)C(=O)c2scnc2C)cc1 | -11.19 |
| O=C1[C@H]2CN(Cc3cccs3)C[C@H]2CN1CCN1CCCC1 | 9.97 |
| CCC(NC(=O)CCCNC(=O)OC)c1cc(F)ccc1F (centres undefined) | -13.6 |
| COCc1cnc2n1CCN(C(=O)C1=CCCC1)C2C (centres undefined) | -56.3 |
| CCOC(C)C(=O)Nc1ccc(Sc2nncn2C)c(Cl)c1 (centres undefined) | 64.4 |
| CN(C(=O)c1ccncc1)c1nnc(C2CCOC2)s1 (centres undefined) | 1.25 |
| CCCC1(CO)CCCN(Cc2ncccn2)C1 (centres undefined) | -36.5 |
| Cn1cc(C2=NOC(C(=O)NC3(c4ccccc4F)CCCC3)C2)cn1 (centres undefined) | 45.6 |
| Cc1ccc(Oc2cc(CN)ccn2)cc1C | 45.7 |
| CC(=O)N1N=C(c2cccs2)OC1C(=O)NCCc1cccc(Cl)c1 (centres undefined) | 25.3 |

| SMILES | INHIBITION [%] |
| --- | --- |
| Cc1nnc([C@@H]2CC[C@@H]3[C@@H](CCN3S(=O)(=O)c3cccnc3)O2)o1 | 14.2 |
| c1cc(CNCc2ccc3c(c2)CCO3)cc(N2CCOCC2)n1 | -1.58 |
| CCc1nnc2n1CCN(C(=O)c1cc(Cl)c[nH]1)C2 | 24.39 |
| C[C@@H]1CN(C2CCN(Cc3cnc(-c4cccs4)nc3)CC2)C[C@H](C)O1 | 63.7 |
| CN(C)c1ccc(C(=O)Nc2cn[nH]c2)cc1 | 4.885 |
| N#Cc1ccc(F)c(CNC(=O)NCCC(=O)NC2CCCC2)c1 | 22.5 |
| c1csc(-c2nc(CN3CCOC(Cn4cncn4)C3)cs2)c1 (centres undefined) | 40.9 |
| CN1CCN(c2ccc(F)cc2NC(=O)NCCn2ccnc2)CC1 | 37.9 |
| CC(=O)Nc1cccc(C(C)NCC2CCS(=O)(=O)CC2)c1 (centres undefined) | 25.8 |
| Cn1nc(C2CCCC2)c(-c2ccc3c(c2)OCO3)c1N | 48 |
| O=C(c1ccc2[nH]nnc2c1)N1CCC(Nc2cccnn2)CC1 | 33.3 |
| CN(Cc1ccccc1C#N)C1CCN(CCc2ccccn2)CC1 | -52.5 |
| O=C(C1CCCN(c2nc3ccccc3cc2CO)C1)N1CCCC1 (centres undefined) | 61.9 |
| CCOCC(=O)N1CC[C@H]2OCC[C@@]2(COc2ncccc2F)C1 | -23.4 |
| N[C@@H](Cc1ccccc1)c1nnc(S(=O)(=O)Cc2ccc(Cl)cc2)o1 | 15.4 |
| Cc1ccc(S(=O)(=O)c2ncccc2CN2CCCC2)cc1 | 42.4 |
| Cc1ccc(-c2cc(C3CCNCC3)nc(C)n2)cc1 | 6.26 |
| COc1ccc(CC(C)(O)CNC(=O)Cc2cccs2)cc1 (centres undefined) | 40.7 |
| CN1CC2(CCN(C(=O)c3ccc(=O)n(C)c3)CC2)CC1=O | 50.5 |
| CCc1ccsc1C(=O)N1CCCN(Cc2nccn2CC)CC1 | 30.65 |
| Cc1cn(-c2ccccc2)nc1NS(=O)(=O)c1cccc(C(=O)O)c1 | 40.9 |
| COCCCN(Cc1cc(O)nc2ccccc12)C(=O)NC(C)C | 33 |

| SMILES | INHIBITION [%] |
| --- | --- |
| Cc1ccoc1C(=O)N1CC[C@H]2[C@@H]1CCC(=O)N2c1cccnc1 | -7.38 |
| COc1ccc2c(c1)OCC(CNC1CCc3nc(C)nn3C1)=C2 (centres undefined) | 85.2 |
| Cn1cccc1C(=O)N1CCC2(CCCN2Cc2ccccc2)CC1 | 45.3 |
| Cc1cccn2c(=O)cc(CN3CCCC3Cn3cccn3)nc12 (centres undefined) | 65.2 |
| CCn1ccnc1CNc1nccc(-c2c(C)nn(C)c2C)n1 | -47.8 |
| C=Cn1ncc(CN2C[C@@H]3CCCN3C[C@@H]2CCSC)c1C | 30.8 |
| COc1ccccc1C1(O)CCCN(C(=O)c2cnc(SC)nc2)C1 (centres undefined) | 36.9 |
| CCc1nc(C)c(C(=O)N2C[C@@H]3CC[C@H]2CN(S(=O)(=O)N(C)C)C3)s1 | 40.7 |
| CN(C)C(=O)CNC(=O)c1nc(C2CC2)n(-c2ccccc2Cl)n1 | -20.8 |
| Cc1cc(-n2nc(C3CC3)nc2-c2csnn2)ccn1 | 19.5 |
| Cc1cncc(C(=O)N2C[C@@H]3CN(S(C)(=O)=O)CCO[C@@H]3C2)c1 | -7.24 |
| CCN1CCOC(CNCc2ccccc2OCc2ccncc2)C1 (centres undefined) | 19.5 |
| N#CCCN(Cc1cccnc1)C(=O)c1ccc(-n2cnnn2)cc1 | 18.6 |
| COCc1cc(N(C)Cc2ncnn2C)nc(C(C)(C)C)n1 | 50.8 |
| c1cncc(CN(Cc2ccc(-n3ccnc3)cc2)CC2CCCO2)c1 (centres undefined) | 23.2 |
| Oc1nc(C2CC2)nc2c1nnn2C1CCN(Cc2ccoc2)CC1 | 12.25 |
| CN(C)C(=O)c1ccccc1NC(=O)N[C@@H]1c2ccccc2C[C@@H]1O | 48.9 |
| CS(=O)(=O)N1CCc2sc(C(=O)NCc3ccncc3)cc21 | 41.1 |
| CNC(=O)CN1CCC(c2cc(OC)cc(OC)c2)C1 (centres undefined) | 45.1 |
| Cc1cnn(CC2CN(CC(=O)N(C)c3nccs3)CCO2)c1 (centres undefined) | 11.8 |
| Cc1nn(C)c(C)c1C1CCCN1CC(=O)NCc1ccco1 (centres undefined) | 7.12 |
| F[C@@H]1CN(CC2CCCCC2)C[C@@H]1OCc1nc2ccccc2o1 | 29.8 |

| SMILES | INHIBITION [%] |
| --- | --- |
| O=S(=O)(NCC1OCCc2cn(CC3CCOCC3)nc21)C1CC1 (centres undefined) | 29.8 |
| COC1CN(C(=O)NC2CCCC2)CCC(=O)N(C)c2ccccc21 (centres undefined) | 56.3 |
| Cc1cccc(N2CCc3ncc(CNS(C)(=O)=O)n3CC2)n1 | 22.4 |
| O=C(CN1CCc2ccccc2C1)NCc1cc2n(n1)CCCNC2 | -16.8 |
| COc1ccc(C[C@H]2CN(C(=O)c3ncccn3)CC[C@@H]2OC)cc1 | 27.2 |
| Cc1cn2nc(N3CCN(Cc4c(C)noc4C)CC3)sc2n1 | 58.5 |
| Clc1cncc(NCc2cccc(OCCN3CCOCC3)c2)n1 | 58.5 |
| Cc1cnc(CN(C)C2CCN(CC(=O)Nc3nncs3)C2)o1 (centres undefined) | 20.9 |
| Cc1cnc(N2CCO[C@@H]3CC(COCc4cccnc4)C[C@H]32)nc1 (some centres undefined) | 45.4 |
| Cc1nc(C(=O)N2CCCN(Cc3cnn(C)c3)CC2)ccc1C#N | 15.1 |
| O=C(NCc1cccnc1OCC(F)(F)F)N1CCOCC1 | 69.3 |
| COc1ccc(C(=O)COc2coc(CN3CCCCC3)cc2=O)cc1 | 44.9 |
| COCc1ncn2c1CN(C(=O)c1ccco1)CC2 | 4.57 |
| c1ccc(Cn2cc(CNCC3CNc4ccnn4C3)cn2)cc1 (centres undefined) | 9.54 |
| CCN(CCNC(=O)Nc1nnc(C)s1)C(=O)OC(C)(C)C | -19.3 |
| CCCC(=O)N1CCC([C@@H]2C[C@H](C(F)(F)F)n3nc(C)cc3N2)CC1 | -29.8 |
| O=C(CCCn1cnnn1)N1CCC(c2ccncc2)CC1 | 31.4 |
| CN(Cc1ccc(F)cc1)Cc1cc2c(cc1Br)OCCO2 | 44.8 |
| CC1=C(C#N)C(=O)NC(=O)/C1=C\c1c(C)[nH]n(-c2ccc(Cl)cc2)c1=O | 11.5 |
| COc1ccccc1CNc1c(N2CCN(C(C)=O)CC2)c(=O)c1=O | -19.2 |
| c1cncc(CNc2cccc(OCCN3CCCCC3)c2)c1 | 68 |
